Hits are enriched below; roughly 3.4% of the tested compounds scored in any of these assays.
TROY NFkB inh: inhibitors of TROY-dependent NF-kB signaling. Q293 LMP1-TROYcd NF-kB luciferase reporter, 4 h. inhibition, % at 10 µM. 360,000 compounds, 0.98% hits. AID 1347056;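 active = compounds whose plate-normalised and pattern-corrected inhibition of the luciferase reporter signal at the single screening dose is 50% or more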
HIF-2a inh: HIF-2a inhibition; 786-0 RCC cells HIF-2a reporter, luciferase luminescence, overnight; inhibition, % at 18.8 µM; 360,000 compounds, 0.72% hits;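 active = inhibition of the luminescence signal of 40% or more relative to plate controls, in a single-dose primary screen at 18.75 µM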
EBV LMP1 NFkB: reduces LMP1-driven NF-kappaB luciferase signal. LMP1-induced NF-kappaB luciferase reporter cells, luminescence. inhibition, % at 12.5 µM. 350,000 compounds, 0.69% hits; in the data active = inhibition above about 41%;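 note: 0% = neutral control wells and 100% = reference inhibitor control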
TWEAK-Fn14 inh: blocks TWEAK-Fn14 interaction in a reporter cell assay; TWEAK-stimulated Fn14 reporter cells, luciferase luminescence, 8 h; inhibition, % at 10 µM; 360,000 compounds, 2% hits; AID 1159606; in the data active = inhibition above about 50%
Shn3 3UTR inh: reduces Shn3 3'UTR luciferase signal in osteoblasts; inhibition, % at 12.5 µM; Clone20 osteoblast Shn3 3'UTR firefly luciferase, 24 h; AID 588674; 360,000 compounds, 0.52% hits;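 active = mean inhibition of at least 75% with every replicate also reaching 75%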;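 note: 0% = median of neutral control wells and 100% = pilot-screen positive control compound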
MITF TRPM1 inh: inhibitors of MITF-driven TRPM1 promoter in melanoma cells | 330,000 compounds, 0.83% hits | inhibition, % at 12.5 µM | SK-MEL-5 TRPM1 promoter luciferase, 24 h | AID 488899;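 active = mean inhibition across replicates of 60% or more, whatever share of single replicates reaches that level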
Starred values were filed as active, the others as inactive.

How did O=C(Cn1c(C(=O)OCCO)cc2ccccc21)c1ccccc1 do in these assays?
TROY NFkB inh: 3; HIF-2a inh: -14; EBV LMP1 NFkB: 5; TWEAK-Fn14 inh: 13; Shn3 3UTR inh: -1; MITF TRPM1 inh: 7

What do the screens show for `O=S(=O)(Nc1nc2ccccc2nc1Nc1ccc(N2CCOCC2)cc1)c1cc(Cl)ccc1Cl`?
TROY NFkB inh: 61*; HIF-2a inh: -83; EBV LMP1 NFkB: 9; TWEAK-Fn14 inh: 80*; Shn3 3UTR inh: -18; MITF TRPM1 inh: -6

How did CCn1c(SCC(=O)Nc2nc(-c3ccc(C)cc3)cs2)nnc1-c1ccccc1O do in these assays?
TROY NFkB inh: 50*; HIF-2a inh: -19; EBV LMP1 NFkB: -5; TWEAK-Fn14 inh: 47; Shn3 3UTR inh: 1; MITF TRPM1 inh: 12

Results for COc1ccc(Cc2nc3c([nH]2)c(=O)n(C)c(=O)n3C)cc1OC ?
TROY NFkB inh: 19; HIF-2a inh: 6; EBV LMP1 NFkB: 0; TWEAK-Fn14 inh: 4; Shn3 3UTR inh: -8; MITF TRPM1 inh: 0

How did CC(C)CN(C(=O)c1cc(=O)[nH]c2ccccc12)c1c(N)n(Cc2ccccc2)c(=O)[nH]c1=O do in these assays?
TROY NFkB inh: -8; HIF-2a inh: 9; EBV LMP1 NFkB: 6; TWEAK-Fn14 inh: 3; Shn3 3UTR inh: -5; MITF TRPM1 inh: -23

What do the screens show for `CC(C)c1ccc(Nc2ncc3c(n2)CCN(C(=O)Nc2ccc(F)c(Cl)c2)C3)cc1`?
TROY NFkB inh: 65*; HIF-2a inh: -39; TWEAK-Fn14 inh: 78*; Shn3 3UTR inh: 5

What do the screens show for `Cc1ccc(NC(=O)C2CCN(S(=O)(=O)c3ccc4c(c3)OCCO4)CC2)c(O)c1`?
TROY NFkB inh: -9; HIF-2a inh: 7; EBV LMP1 NFkB: 2; TWEAK-Fn14 inh: -3; Shn3 3UTR inh: -2; MITF TRPM1 inh: 14

Results for O=C(CS(=O)(=O)c1ccccc1)Nc1nc2ccccc2s1 ?
TROY NFkB inh: -20; HIF-2a inh: -107; EBV LMP1 NFkB: -7; TWEAK-Fn14 inh: 7; Shn3 3UTR inh: -4; MITF TRPM1 inh: -5

What do the screens show for `CCCCN(C=O)c1c(CC)nc2c(OCCOc3ccc(F)cc3)cccn12`?
TROY NFkB inh: 0; HIF-2a inh: -11; TWEAK-Fn14 inh: 63*; Shn3 3UTR inh: 20

Results for CCOC(=O)N1CCC(NC(=O)CCC(=O)N2CCOc3ccccc32)CC1 ?
HIF-2a inh: 12; EBV LMP1 NFkB: -1; TWEAK-Fn14 inh: 64*; Shn3 3UTR inh: 1; MITF TRPM1 inh: 0

Results for Cc1cc(Br)ccc1OCC(=O)NNC(=O)C(=O)Nc1ccccc1 ?
TROY NFkB inh: -14; HIF-2a inh: -28; EBV LMP1 NFkB: -25; TWEAK-Fn14 inh: -12; Shn3 3UTR inh: -30; MITF TRPM1 inh: -12

What do the screens show for `CC(=O)Oc1c(C)cc(Cl)cc1C(=O)Nc1ccc([N+](=O)[O-])cc1Cl`?
TROY NFkB inh: 45; HIF-2a inh: -157; EBV LMP1 NFkB: 36; TWEAK-Fn14 inh: 88*; Shn3 3UTR inh: 78; MITF TRPM1 inh: 53

Results for COc1cc(Cl)c(S(=O)(=O)NCc2cccnc2)cc1Cl ?
TROY NFkB inh: 54*; HIF-2a inh: 0; EBV LMP1 NFkB: 4; TWEAK-Fn14 inh: 84*; Shn3 3UTR inh: -8; MITF TRPM1 inh: 0

Results for CC(C)n1cnc2cc(NCc3ccccn3)ccc21 ?
TROY NFkB inh: 52*; HIF-2a inh: -96; EBV LMP1 NFkB: 7; TWEAK-Fn14 inh: 33; Shn3 3UTR inh: -68; MITF TRPM1 inh: -53

Results for COc1ccc(C(CNC(=O)C(CCSC)NC(=O)c2ccccc2Cl)N2CCCCC2)cc1 (stereo unspecified) ?
TROY NFkB inh: 5; HIF-2a inh: -2; EBV LMP1 NFkB: 71*; TWEAK-Fn14 inh: 13; Shn3 3UTR inh: 6; MITF TRPM1 inh: -1

How did Cc1noc(C)c1NC(=O)N(C)C[C@H]1OCc2cnnn2CCCC(=O)N([C@H](C)CO)C[C@@H]1C do in these assays?
TROY NFkB inh: -26; HIF-2a inh: 2; EBV LMP1 NFkB: -1; TWEAK-Fn14 inh: 1; Shn3 3UTR inh: -5

Results for O=C(CCN1C(=O)/C(=C/c2ccc3c(c2)OCO3)SC1=S)Nc1ccc(C(=O)O)cc1 ?
TROY NFkB inh: -57; HIF-2a inh: -6; EBV LMP1 NFkB: 5; TWEAK-Fn14 inh: -19; Shn3 3UTR inh: -8; MITF TRPM1 inh: -10

What do the screens show for `Cc1nn(-c2ccccc2)c(/N=C/c2ccccc2O)c1-c1ccccc1`?
TROY NFkB inh: -43; HIF-2a inh: -181; EBV LMP1 NFkB: -12; TWEAK-Fn14 inh: -3; Shn3 3UTR inh: -41; MITF TRPM1 inh: -51

What do the screens show for `COc1ccc(-c2csc(Nc3ccccn3)n2)cc1OC`?
TROY NFkB inh: -47; HIF-2a inh: -262; EBV LMP1 NFkB: -48; TWEAK-Fn14 inh: -4; Shn3 3UTR inh: -83; MITF TRPM1 inh: -101

What do the screens show for `Cc1ccc(S(=O)(=O)O/N=C2\CCCc3ccccc32)cc1`?
TROY NFkB inh: 13; HIF-2a inh: 11; EBV LMP1 NFkB: -4; TWEAK-Fn14 inh: 7; Shn3 3UTR inh: 1; MITF TRPM1 inh: 10

How did CCOC(=O)c1[nH]cnc1N=Nc1c(O)ccc2ccccc12 do in these assays?
TROY NFkB inh: -25; HIF-2a inh: -20; EBV LMP1 NFkB: 47*; TWEAK-Fn14 inh: 13; Shn3 3UTR inh: 80

How did CC1CN(C(C)C)C(=S)N(c2ccccc2)C1=O (stereo unspecified) do in these assays?
TROY NFkB inh: 1; HIF-2a inh: 11; EBV LMP1 NFkB: -12; TWEAK-Fn14 inh: 9; Shn3 3UTR inh: 5; MITF TRPM1 inh: 0

Results for CCCCOC(=O)c1ccc(NC(=O)c2c(OC)cccc2OC)cc1 ?
TROY NFkB inh: 83*; HIF-2a inh: 7; EBV LMP1 NFkB: -8; TWEAK-Fn14 inh: -22; Shn3 3UTR inh: 31; MITF TRPM1 inh: 8

What do the screens show for `CCCCN(C(=O)c1cc2c(s1)CCCCC2)c1c(N)n(CC(C)C)c(=O)[nH]c1=O`?
TROY NFkB inh: -18; HIF-2a inh: -25; EBV LMP1 NFkB: -4; TWEAK-Fn14 inh: 6; Shn3 3UTR inh: -4; MITF TRPM1 inh: 1

How did COc1ccc(C(=O)NC(=S)Nc2ccc3c(c2)Cc2ccccc2-3)cc1 do in these assays?
TROY NFkB inh: 52*; HIF-2a inh: -13; EBV LMP1 NFkB: 7; TWEAK-Fn14 inh: 15; Shn3 3UTR inh: 12; MITF TRPM1 inh: 18

How did COc1ccc(OCCN2CCCC2)cc1Nc1nnc(Cl)c(Nc2ccccc2S(C)(=O)=O)n1 do in these assays?
TROY NFkB inh: 13; HIF-2a inh: 11; EBV LMP1 NFkB: -7; TWEAK-Fn14 inh: -8; Shn3 3UTR inh: 7

Results for O=C1C(C2=NC(c3ccccn3)C3C(=O)N(c4ccc(Cl)cc4Cl)C(=O)C23)=C(O)c2ccccc21 (stereo unspecified) ?
TROY NFkB inh: 25; HIF-2a inh: 16; EBV LMP1 NFkB: -10; TWEAK-Fn14 inh: 1; Shn3 3UTR inh: 13; MITF TRPM1 inh: 90*

What do the screens show for `O=C(Nc1cccc(Cl)c1)c1ccc(S(=O)(=O)NCC2CCCO2)cc1` (stereo unspecified)?
TROY NFkB inh: 4; HIF-2a inh: 1; EBV LMP1 NFkB: 2; TWEAK-Fn14 inh: 63*; Shn3 3UTR inh: 17; MITF TRPM1 inh: 4

Screens as filed in PubChem.
